FLuc counter: counter-screen for miR-21 project: firefly luciferase inhibitors or activators. P08659. purified FLuc, Km substrates, luminescence inhibition. Potency, µM (highest dose often 57.5 µM), most hits filed as inhibitors. 6.9% of 360,000 active. AID 588342; further: nearly all actives have a fitted effect of over 55% in size
Target sequence (P08659 whole entry, looked up): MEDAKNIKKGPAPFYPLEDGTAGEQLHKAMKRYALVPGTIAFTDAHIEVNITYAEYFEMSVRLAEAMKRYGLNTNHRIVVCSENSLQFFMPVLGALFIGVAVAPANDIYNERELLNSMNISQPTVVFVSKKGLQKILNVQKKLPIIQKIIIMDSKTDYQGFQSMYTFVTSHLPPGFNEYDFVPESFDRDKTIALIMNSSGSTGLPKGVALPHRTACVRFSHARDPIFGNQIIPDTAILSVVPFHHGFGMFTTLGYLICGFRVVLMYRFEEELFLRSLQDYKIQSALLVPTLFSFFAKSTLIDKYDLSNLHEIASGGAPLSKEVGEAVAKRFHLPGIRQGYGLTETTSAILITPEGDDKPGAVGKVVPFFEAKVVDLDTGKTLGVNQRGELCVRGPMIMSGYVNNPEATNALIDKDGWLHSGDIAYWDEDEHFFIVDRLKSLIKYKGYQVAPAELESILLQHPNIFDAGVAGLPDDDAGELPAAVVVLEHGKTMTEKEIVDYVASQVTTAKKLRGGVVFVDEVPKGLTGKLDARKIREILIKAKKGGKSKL
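Purified P. pyralis luciferase (10nM final) with 10uM D-luciferin and 10uM ATP (Km levels) in 50mM Tris acetate pH 7.5, 10mM Mg acetate, 0.01% Tween-20, 0.05% BSA; qHTS 6-point titration, ~60 µM downward; luminescence read.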
ELG1 genotoxic: inducers of genotoxicity in HEK293T ELG1-luciferase cells. Potency, µM (doses to about 46 µM), actives largely listed as activators. HEK293T ELG1-luciferase reporter, luminescence, 16 h. 1.3% of 330,000 active. AID 504466; further: nearly all actives have a fitted effect of over 60% in size
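Reporter readout depends on ELG1 protein level, which increases with genetic stress. After 16 hr compound exposure at 37 °C, luciferase activity was quantified using ONE-Glo.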
Rab9 promoter act: activators of Rab9 promoter; AID 485297; Huh7 Rab9 promoter-luciferase reporter, luminescence, 24 h; 2.8% of 320,000 active; Potency, µM (doses to about 9.22 µM), usual class: activators; further: nearly all actives have a fitted effect of over 60% in size
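Luminescence read-out: Huh7 cells stably expressing Rab9-luciferase, treated 24 h with compound at 37 °C, then lysed with luciferase reagent for 10 min at ambient before reading.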
SMN2 splice enh: increases expression of the SMN2 splice variant; HEK293 SMN2-luciferase splicing reporter, luminescence, 30-36 h; Potency, µM (top dose mostly 46.1 µM), usual class: activators; 2.8% of 210,000 active; AID 1458; further: nearly all actives have a fitted effect of over 55% in size
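HEK293 cells carry an SMN2 […]–luciferase reporter in which exon 7 inclusion puts luciferase in frame. Cells were plated 10-12 h before compound addition, then incubated 30-36 h at 37C. ONE-Glo luminescence was read; sodium butyrate at 4.5 mM final served as control.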
Luc counter: blocks Kinase-Glo luciferase, a counter-screen artifact; Potency, µM (top dose mostly 38.3 µM), most hits filed as inhibitors; 0.28% of 200,000 active; Kinase-Glo luciferase, ATP luminescence, 8 min; AID 1379; further: nearly all actives have a fitted effect of over 60% in size
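Compound is pinned into ATP-containing buffer (10 uM ATP, imidazole pH 7.2, 7 mM MgCl2). Kinase-Glo luciferase reagent is then added. Light output is recorded following an 8-min room-temperature incubation.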
NPC1 promoter act: activates the NPC1 promoter; AID 485313; Potency, µM (highest dose often 9.22 µM), hits mostly activators; 2.4% of 320,000 active; Huh7 NPC1 promoter luciferase reporter, 24 h; further: nearly all actives have a fitted effect of over 60% in size
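Compounds in DMSO were transferred onto Huh7 NPC1-luciferase reporter cells pre-incubated 2 h; after 24 h at 37 °C, Amplite reagent was dispensed and luminescence recorded 10 min later.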
Numbers stand for hits; [ ] = dose if it differs, or a comment. Compounds with a hit are over-represented: about 7.5% of the library has one in this group of screens. The call rests on the fitted dose curve; in most records, active means well fitted curve in the direction sought with a large enough effect; inconclusive means small, poorly fitted or top-dose-only effect, or another doubt; inactive means no such curve, though single readings can be large; an effect the other way counts as inactive or inconclusive.

How did COc1ccc(-c2csc(CCN3N=C(C)CC3=O)n2)cc1 do in these assays?
FLuc counter: inconclusive; ELG1 genotoxic: inactive; Rab9 promoter act: inactive; SMN2 splice enh: inactive; Luc counter: inactive; NPC1 promoter act: inactive

How did Cc1ccc(S(=O)(=O)N2CCCCC2)c2nsnc12 do in these assays?
FLuc counter: inactive; ELG1 genotoxic: inactive; Rab9 promoter act: inactive; NPC1 promoter act: inactive

What do the screens show for `COc1ccc(C2(C)NC(=O)N(CC(=O)NC3CC3)C2=O)cc1` (centres undefined)?
ELG1 genotoxic: inactive

How did O=Nc1c(-c2c(O)[nH]c3ccccc23)[nH]c2ccccc12 do in these assays?
Rab9 promoter act: inconclusive; SMN2 splice enh: 13µM; Luc counter: inactive; NPC1 promoter act: 4.6µM

What do the screens show for `CCCCCC(C)N` (centres undefined)?
SMN2 splice enh: inactive; Luc counter: inactive

How did COc1cc(/C=N/Nc2ccc(Cl)c(C(=O)O)c2)ccc1OC(=O)c1ccco1 do in these assays?
FLuc counter: inconclusive; ELG1 genotoxic: inactive; Rab9 promoter act: inactive; SMN2 splice enh: inactive; Luc counter: inactive; NPC1 promoter act: inconclusive

How did Cc1cc(NC(=O)c2cccc(C(=O)Nc3cc(C)on3)n2)no1 do in these assays?
FLuc counter: inactive; ELG1 genotoxic: inactive; Rab9 promoter act: inactive; SMN2 splice enh: inactive; Luc counter: inactive; NPC1 promoter act: inactive

Results for O=[N+]([O-])c1ncccc1OCc1ccc(Cl)c(Cl)c1 ?
FLuc counter: 24µM; ELG1 genotoxic: 18µM; Rab9 promoter act: inconclusive; NPC1 promoter act: inconclusive

What do the screens show for `CC(=O)Oc1ccc2occ(C(=O)c3cccs3)c2c1`?
FLuc counter: 13µM; ELG1 genotoxic: inconclusive; Rab9 promoter act: inconclusive; SMN2 splice enh: inactive; Luc counter: inactive; NPC1 promoter act: inconclusive

Results for O=S(=O)(NCC1CCN(Cc2ccccc2)CC1)c1ccccc1C(F)(F)F ?
FLuc counter: inactive; ELG1 genotoxic: inactive; Rab9 promoter act: inactive; NPC1 promoter act: inactive

Results for CCOc1ccc(CCNC(=O)COC(=O)c2sccc2C)cc1OCC ?
FLuc counter: inactive; ELG1 genotoxic: inactive; Rab9 promoter act: inactive; NPC1 promoter act: inactive

How did CCCn1cnc2cc(NCc3cccc(OC)c3O)ccc21 do in these assays?
FLuc counter: 12µM; ELG1 genotoxic: inconclusive; Rab9 promoter act: inactive; SMN2 splice enh: inactive; Luc counter: inactive; NPC1 promoter act: inactive

What do the screens show for `O=C(O)CC(NC(=O)c1sc2ccccc2c1Cl)c1ccc(OC2CCCC2)cc1` (centres undefined)?
FLuc counter: 15.1µM; ELG1 genotoxic: inactive; Rab9 promoter act: inactive; SMN2 splice enh: inactive; Luc counter: inactive; NPC1 promoter act: inactive

Results for COc1ccc(Cn2nnnc2C(c2ccc(N(C)C)cc2)N2CCC(C(N)=O)CC2)cc1 (centres undefined) ?
FLuc counter: inactive; ELG1 genotoxic: inactive; Rab9 promoter act: inactive; SMN2 splice enh: inactive; Luc counter: inactive; NPC1 promoter act: inactive

Results for Cc1oc(-c2ccc3c(c2)OCCO3)cc1C(=O)NC(Cc1ccccc1)C(=O)O (centres undefined) ?
FLuc counter: 15.1µM; ELG1 genotoxic: inactive; Rab9 promoter act: inactive; NPC1 promoter act: inactive

What do the screens show for `O=C(c1ccc(Cl)cc1)n1nc(-c2ccccc2)nc1NCc1ccco1`?
SMN2 splice enh: inactive

How did Cn1cccc1C(=O)N1CCC2(CC1)CCN(c1ccncc1)CC2 do in these assays?
SMN2 splice enh: inactive; Luc counter: inactive

How did CCN(CC)C(=S)SCC(=O)c1ccc(Br)cc1 do in these assays?
FLuc counter: 19µM; ELG1 genotoxic: inconclusive; Rab9 promoter act: inconclusive; SMN2 splice enh: inconclusive; Luc counter: inactive; NPC1 promoter act: inconclusive

How did CCOc1ccc(-c2nnc(-c3ccncc3)o2)cc1 do in these assays?
FLuc counter: 9.5µM; ELG1 genotoxic: inactive; Rab9 promoter act: 1.6µM; SMN2 splice enh: inconclusive; Luc counter: inactive; NPC1 promoter act: 1.8µM

How did Cc1cccn2cc(-c3ccc(S(=O)(=O)N4CCOCC4)cc3)nc12 do in these assays?
FLuc counter: inactive; ELG1 genotoxic: inactive; Rab9 promoter act: inactive; SMN2 splice enh: inactive; Luc counter: inactive; NPC1 promoter act: inactive

Results for COc1cc(OC)cc(C(=O)Nc2cc(-c3nc4ccccc4[nH]3)ccc2C)c1 ?
FLuc counter: 7.6µM; SMN2 splice enh: inactive

How did CC(=O)c1cnc2cc(-c3ccc(Cl)cc3)nn2c1C do in these assays?
FLuc counter: 2.69µM; ELG1 genotoxic: inconclusive; Rab9 promoter act: 3.55µM; Luc counter: inactive; NPC1 promoter act: 4.47µM

What do the screens show for `Cc1ccccc1-n1c(SCC(=O)NCc2cccs2)nc2ccccc2c1=O`?
FLuc counter: inactive; ELG1 genotoxic: inactive; Rab9 promoter act: inactive; SMN2 splice enh: inactive; Luc counter: inactive; NPC1 promoter act: inactive

How did O=C(NCc1ccc(Cl)cc1)c1cc2ccccc2oc1=O do in these assays?
FLuc counter: inconclusive; ELG1 genotoxic: inactive; Rab9 promoter act: inactive; NPC1 promoter act: inactive

What do the screens show for `Cc1cccc(Nc2c(-c3cccs3)nc3nc(C)cc(C)n23)c1`?
FLuc counter: inconclusive; SMN2 splice enh: inactive

How did Nc1ccc(/C=C/C(=O)c2ccco2)cc1 do in these assays?
FLuc counter: 6.01µM; ELG1 genotoxic: inconclusive; Rab9 promoter act: inconclusive; SMN2 splice enh: inactive; Luc counter: inactive; NPC1 promoter act: inactive

Results for CCc1nn2c(-c3ccccc3OC)ccnc2c1-c1ccccc1 ?
FLuc counter: inactive; SMN2 splice enh: inactive

How did C[C@@H]1NCC[C@H](CC(=O)O)[C@H]1CC(=O)O do in these assays?
SMN2 splice enh: inactive[9.22 µM]; Luc counter: inactive[7.66 µM]

What do the screens show for `CC(C)c1ccc(/C=C/C(=O)NCc2ccc(S(N)(=O)=O)cc2)cc1`?
FLuc counter: 13.5µM; ELG1 genotoxic: inactive; Rab9 promoter act: inactive; SMN2 splice enh: inactive; Luc counter: inactive; NPC1 promoter act: inactive

What do the screens show for `COc1cn(-c2ccccc2)nc1C(=O)Nc1ccc(C)cc1Cl`?
FLuc counter: 6.75µM; ELG1 genotoxic: inactive; Rab9 promoter act: inactive; NPC1 promoter act: inactive

What do the screens show for `N#CCSc1ncccc1-c1nc2ccccc2[nH]1`?
FLuc counter: inactive; ELG1 genotoxic: inactive; Rab9 promoter act: inactive; SMN2 splice enh: inactive; Luc counter: inactive; NPC1 promoter act: inactive

How did CCOC(=O)c1cnc2cc3c(cn2c1=O)CCCC3 do in these assays?
FLuc counter: 24µM; ELG1 genotoxic: inactive; Rab9 promoter act: 3.2µM; SMN2 splice enh: inactive; Luc counter: inactive; NPC1 promoter act: inconclusive

How did O=C(NCc1ccccc1Cl)C1CCC(=O)N(CC2CCCCC2)C1 (centres undefined) do in these assays?
FLuc counter: inactive; ELG1 genotoxic: inactive; Rab9 promoter act: inactive; NPC1 promoter act: inactive

How did CCc1c(C)nc2cc(-c3cccc(Br)c3)[nH]n2c1=O do in these assays?
FLuc counter: 12µM; ELG1 genotoxic: inactive; Rab9 promoter act: inconclusive; NPC1 promoter act: inconclusive

Screening data deposited in PubChem by National Center for Advancing Translational Sciences (NCATS).
